TGFb SMAD3 inh – qHTS for Inhibitors of TGF-b. HepG2 CAGA-GFP TGF-b/SMAD3 reporter, GFP fluorescence, 18 h; TGF-beta stimulated, 500 pg/mL final. Potency, µM (doses to about 46.1 µM), inactives show top-dose activity, negative = inhibition, actives largely listed as inhibitors. actives 1.2% (n = 410,000); further: potency means the concentration at half of the fitted maximal effect; on the % scale 0 is the no-effect control and ±100 the full control effect; nearly all actives have a fitted effect of over 65% in size
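Inhibition of TGF-beta-driven CAGA-GFP reporter expression in HEPG2 cells is measured by cellular GFP fluorescence after 18 h stimulation with 500 pg/mL recombinant TGF-beta in 1% FBS medium at 37 degrees C.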
TDP1 cell noCPT – qHTS for Inhibitors of human tyrosyl-DNA phosphodiesterase 1 (TDP1): qHTS in cells in absence of CPT; DT40 Tdp1-/- hTDP1 cells, no CPT, ATP luminescence, 48 h; actives 15% (n = 420,000); Potency, µM (series often up to 46.2 µM), without a hit: at the highest dose activity change, negative = growth inhibition, hits mostly inhibitors; further: potency means the concentration at half of the fitted maximal effect; on the % scale 0 is the no-effect control and ±100 the full control effect; nearly all actives have a fitted effect of over 55% in size
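Growth of hTDP1-complemented DT40 Tdp1-knockout cells is measured by ATP luminescence after at least 48 hr compound exposure at 37 °C, with DMSO substituting for the 20 nM CPT used in the parallel screen.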
TDP1 cell CPT – qHTS for Inhibitors of human tyrosyl-DNA phosphodiesterase 1 (TDP1): qHTS in cells in presence of CPT | actives 12% (n = 420,000) | Potency, µM (highest dose often 46.2 µM), for inactives: top-dose activity change, negative = growth inhibition, usual class: inhibitors | chicken DT40 Tdp1-/-;hTDP1 cells + 20 nM CPT, ATP luminescence, 48 h; further: potency means the concentration at half of the fitted maximal effect; on the % scale 0 is the no-effect control and ±100 the full control effect; nearly all actives have a fitted effect of over 55% in size
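Chicken DT40 Tdp1-/- cells stably complemented with human TDP1 were seeded at 400 cells/well in medium containing 20 nM camptothecin, exposed to pin-transferred compounds, and grown at 37 °C for at least 48 hr. Viability was read as ATP luminescence.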
ASM inhibitor – Inhibitors of Secretory Acid Sphingomyelinase (S-ASM): qHTS; actives 0.006% (n = 340,000); Sphingomyelin phosphodiesterase (Homo sapiens), P17405; placental ASM, HMU-PC fluorogenic substrate, 60 min; Potency, µM (highest dose often 57.5 µM), inactives show at the highest dose activity change, negative = inhibition, most hits filed as inhibitors; AID 504937, 2011; further: potency means the concentration at half of the fitted maximal effect
Target sequence (P17405 47-631 limits assumed): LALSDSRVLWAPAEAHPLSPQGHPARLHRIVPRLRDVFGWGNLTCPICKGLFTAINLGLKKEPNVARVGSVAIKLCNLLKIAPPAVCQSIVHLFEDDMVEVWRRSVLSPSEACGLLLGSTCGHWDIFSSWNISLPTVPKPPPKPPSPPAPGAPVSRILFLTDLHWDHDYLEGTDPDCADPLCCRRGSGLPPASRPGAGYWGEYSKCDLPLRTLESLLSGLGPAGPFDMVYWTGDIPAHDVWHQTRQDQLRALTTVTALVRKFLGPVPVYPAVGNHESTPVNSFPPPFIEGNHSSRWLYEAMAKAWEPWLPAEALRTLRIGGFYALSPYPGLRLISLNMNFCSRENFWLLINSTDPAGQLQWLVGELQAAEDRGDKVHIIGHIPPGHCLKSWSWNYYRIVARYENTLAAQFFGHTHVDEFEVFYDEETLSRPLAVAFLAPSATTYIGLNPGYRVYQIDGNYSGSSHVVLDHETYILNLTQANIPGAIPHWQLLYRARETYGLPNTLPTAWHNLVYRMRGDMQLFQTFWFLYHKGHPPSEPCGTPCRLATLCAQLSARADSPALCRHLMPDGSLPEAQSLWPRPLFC
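Steps: dispense placental human ASM, pin compound, wait 10 min at room temperature, add HMU-PC0 substrate at 9 uM final, incubate 60 min at 37 °C, add stop solution raising pH to 10, read fluorescence.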
HepG2 viability – qHTS for Inhibitors of TGF-b: Cytotox Counterscreen; AID 588856, 2011; actives 0.76% (n = 410,000); Potency, µM (highest dose often 46.1 µM), without a hit: at the highest dose activity change, negative = cytotoxicity, actives largely listed as cytotoxic; HepG2 CAGA-GFP viability, ATP luminescence, 18 h; further: potency means the concentration at half of the fitted maximal effect
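HepG2 CAGA-GFP cells (1000/well, DMEM with 1% FBS) received compound, then TGF-beta at 500 pg/mL final, and were incubated 18 hours at 37 degrees C. Viability was read by CellTiter-Glo luminescence. Media-only wells were set as complete cell-killing and DMSO as no toxicity.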
IL-1B inflam inh – qHTS for Inhibitors of Inflammasome Signaling: IL-1-beta AlphaLISA Primary Screen. THP-1 LPS/ATP IL-1B secretion, AlphaLISA, 16 h; hits give low values. activity change, % at 57.5 µM. actives 4.7% (n = 360,000); in the data active means activity change below about -50%; inconclusive means mostly about -30% to -49%; further: on the % scale 0 is the no-effect control and ±100 the full control effect
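Secreted IL-1B measured by AlphaLISA bead assay after 16 h compound exposure of THP-1 cells; compounds (final up to 57.5 uM) added 1 h before LPS (250 ng/mL) and ATP (1.25 mM) stimulation; lower signal means less secretion.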
* hit, by the source's call; ? = inconclusive; nt = not tested or not shown; [ ] = dose if it differs, or a comment. Compounds with a hit are over-represented: about 19% of the library has one in this group of screens. Unless noted, the call rests on the fitted dose curve; in most records, active means well fitted curve in the direction sought with a large enough effect; inconclusive means small, poorly fitted or top-dose-only effect, or another doubt; inactive means no such curve, though single readings can be large; an effect the other way counts as inactive or inconclusive.

SMILES	TGFb SMAD3 inh	TDP1 cell noCPT	TDP1 cell CPT	ASM inhibitor	HepG2 viability	IL-1B inflam inh
O=C(COC(=O)CNS(=O)(=O)c1ccccc1)Nc1ncc(Cl)cc1Cl	0%	6.5µM*	6%	9%	2%	-16
O=C(CC1C(=O)N(c2ccccc2)C(=O)N1Cc1ccc(F)cc1)Nc1cccc(F)c1 (stereo not given)	-8%	23µM*	?	nt	-2%	nt
CCCC(=O)Nc1ccc2oc(=O)ccc2c1	0%	-1%	-9%	8%	1%	11
Cc1cc2ccccc2n1CCNC(=O)c1ccc(Br)o1	-15%	29µM*	-28%	0%	-15%	-26
O=C(CCC1CCCCC1)Nc1ccccc1-c1ccccc1	-12%	-18%	-3%	-2%	-3%	21
CCOC(=O)c1c(C)[nH]c(C(=O)OCC(=O)Nc2sc(C(=O)N(C)C)c(C)c2C(=O)OCC)c1C	-3%	23µM*	?	-23%	0%	-51*
CN(C)c1ccnc(Oc2ccc(C(C)(C)C)cc2)c1C#N	-18%	16µM*	?	-12%	-39%	42
COc1ccc(-c2cccc3c2OC(CNC(=O)c2ccc4c(c2)OCO4)C3)nn1 (stereo not given)	nt	-16%	17%[9.04 µM]	nt	nt	nt
CCOc1cc(CNc2ccc(N3CCOCC3)cc2)cc(Br)c1OCC	0%	16µM*	?	-7%	-23%	?
Cc1cc(Cl)nc(Cl)c1C(=O)NC(=O)NCCC(C)C	5%	11%	-3%	-4%	-2%	39
Nc1ncc([N+](=O)[O-])c(Oc2ccccc2F)n1	4%	-7%	-9%	1%	-1%	6
Cc1ccc(NS(=O)(=O)c2ccc3[nH]c4c(c3c2)CCCCCC4)cc1	?	?	26µM*	nt	-104%	nt
COc1cccc(NC(=O)CSc2nc(=O)n(Cc3ccco3)c3c2CCC3)c1	?	?	-10%	nt	-19%	nt
CCCCCCCCCCCCCCCC[N+](C)(C)CCN(Cc1ccc(OC)cc1)c1ncccn1	?	2.5µM*	4µM*	?	10µM*	32
COc1cc(OC)cc(C(=O)Nc2nc(-c3nnn(-c4ccc(F)c(Cl)c4)c3C)ns2)c1	?	?	?	nt	-64%	nt
COc1cc(/C=N/Nc2nc(-c3ccc(S(=O)(=O)N(C)C)cc3)cs2)ccc1O	?	7.3µM*	8.2µM*	-10%	-34%	-91*
Oc1ccccc1/C=N/Nc1nc2ccccc2o1	?	2.9µM*	3.3µM*	99%	-14%	49
CC(=O)c1ccc(-c2ccc(C(=O)Nc3nc(-c4ccccn4)cs3)o2)cc1	13µM*	3.7µM*	2.9µM*	20%	-58%	161
COc1ccc(/C=C2\SC(=S)N(CCC(=O)N3CCOCC3)C2=O)cc1	-2%	?	?	-13%	1%	-66*
CC(Sc1nnc(C2CC2)n1C1CC1)C(=O)Nc1cccc(S(=O)(=O)N(C)C)c1 (stereo not given)	1%	0%	-28%	0%	-1%	12
CC1(C)CC(=O)C2=C(C1)OC(N)=C(C#N)C21C(=O)N2CCCc3cccc1c32 (stereo not given)	-2%	-10%	-11%	0%	-12%	-7

Source: PubChem (National Center for Advancing Translational Sciences (NCATS))
